Bioassay records deposited in PubChem by National Center for Advancing Translational Sciences (NCATS).
This is a sample that favours compounds with a hit; in the whole collection about 11% have one here.
HPGD inh = qHTS Assay for Inhibitors of HPGD (15-Hydroxyprostaglandin Dehydrogenase) | Potency, µM, inactives show at the highest dose activity change, negative = inhibition, hits mostly inhibitors | 150,000 tested, 4.3% active | 15-hydroxyprostaglandin dehydrogenase [NAD(+)] (Homo sapiens), P15428 | purified HPGD, NADH fluorescence kinetic, PGE2 substrate; further: potency means the concentration at half of the fitted maximal effect
Target sequence (P15428 whole entry, looked up): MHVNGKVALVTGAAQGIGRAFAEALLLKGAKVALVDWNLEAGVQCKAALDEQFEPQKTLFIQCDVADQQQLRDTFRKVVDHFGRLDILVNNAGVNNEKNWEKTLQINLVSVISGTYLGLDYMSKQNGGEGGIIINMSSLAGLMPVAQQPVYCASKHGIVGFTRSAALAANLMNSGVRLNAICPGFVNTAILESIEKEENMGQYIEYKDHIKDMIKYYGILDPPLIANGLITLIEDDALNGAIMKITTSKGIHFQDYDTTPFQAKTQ
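20 nM HPGD preincubated 15 min at room temperature with compound in 50 mM Tris-HCl pH 8, 0.01% Tween 20. Started with 1 mM NAD+ and 30 uM prostaglandin E2; NADH fluorescence (360/450 nm) read 5 times over 30-s intervals, last minus first.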
PNC inhibitor = High Content Assay for Compounds that inhibit the Assembly of the Perinucleolar Compartment | PC3M PTB-GFP, PNC prevalence imaging, 16 h; hits give low values | activity change (PNC), negative = inhibition, % at 10 µM | 140,000 tested, 3.1% active | AID 2417, 2010;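 active means readout at or below -70, meaning at least 70% loss of cells showing the perinucleolar compartment, a nuclear body marking cancer cells; inconclusive means readout between -30 and a set limit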;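 further: plate controls were DMSO wells for no effect and camptothecin positive control wells for full effect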
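Compounds are pinned in duplicate onto adhered PC3M cells stably expressing GFP-tagged PTB and incubated 16 h at 37 C. Cells are then fixed, nuclei stained with Hoechst, and PNC-positive cells counted.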
ALDH1A1 block = qHTS Assay for Inhibitors of Aldehyde Dehydrogenase 1 (ALDH1A1) | Potency, µM (doses to about 75.3 µM), for the others: at the top dose activity, negative = inhibition, hits mostly inhibitors | Purified ALDH1A1, NADH fluorescence, propionaldehyde substrate | AID 1030, 2008 | 220,000 tested, 7.3% active;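 further: potency means the concentration at half of the fitted maximal effect; plate controls were no enzyme wells and a reference inhibitor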
Active calls of the source: *; ? = inconclusive; · = no result shown. Unless noted, the call rests on the fitted dose curve; in most records, active means well fitted inhibition curve with a large enough effect (not every such curve was filed as active); inconclusive means small, poorly fitted or top-dose-only effect, or another doubt; inactive means no such curve, though single readings can be large or run the other way. Unless noted, on the % scale 0 is the no-effect control and ±100 the full control effect.

SMILES	HPGD inh	PNC inhibitor	ALDH1A1 block
O=C(COc1ccc2ccccc2c1)N/N=C/C1CC=CCC1 (stereo unspecified)	-5%	13	-3%
O=C(O)CCC(=O)N1CCc2cc(S(=O)(=O)N3CCC(Cc4ccccc4)CC3)ccc21	-8%	11	9%
CC1CN(c2ccc([N+](=O)[O-])cc2C#N)CC(C)O1 (stereo unspecified)	·	·	14µM*
CS(=O)(=O)Nc1ccc(Cc2ccc(NS(C)(=O)=O)cc2)cc1	?	-22	?
CC(=O)Nc1nc(=S)ss1	25µM*	22	3.2µM*
O=C(CCc1c[nH]c2ccccc12)N1CCN(c2ccc(O)cc2)CC1	·	·	8.9µM*
Cc1cccc(N=C2NC(=O)c3cc([N+](=O)[O-])ccc32)c1	·	·	5%
COc1cc(S(=O)(=O)Nc2cccc(C)c2)ccc1NC(=O)c1ccncc1	-11%	-20	-6%
O=C(NNS(=O)(=O)c1ccccc1[N+](=O)[O-])c1cccc([N+](=O)[O-])c1	-10%	8	-12%
COC(=O)C1=C(C)N(c2cc(Cl)cc(Cl)c2)C(=O)C1	-3%	?	?
CCOc1ccc(N(Cc2ccccc2F)C2=NC3CS(=O)(=O)CC3S2)cc1 (stereo unspecified)	·	·	4%
O=c1c(Cl)nc2cc(Cl)ccc2n1CCNc1ncc(C(F)(F)F)cc1Cl	-14%	36	1%
CCC(C)NC(=O)C(=O)NCC1CCCN1CC (stereo unspecified)	·	·	8%
O=C(N/N=C/c1ccc([N+](=O)[O-])cc1)c1ccc(COc2ccccc2-c2ccccc2)cc1	·	·	3%
COc1ccc(CNC(=O)c2ccccc2SC)cc1	6.3µM*	5	6%
COCCNCC#CCOc1ccc(OC)cc1	10%	-9	?
CN(Cc1ccccc1)C(=S)NC(=O)C1CCCCC1	·	1	0%
COC(=O)C1=C(C)N=C2SCCC(=O)N2C1c1ccc(OC(=O)c2ccco2)cc1 (stereo unspecified)	-19%	57	-6%
CC1(C)CC(=O)C=C(Nc2cc(-c3ccccc3)[nH]n2)C1	-6%	8	4.5µM*
O=C(Nc1cccc(NC(=O)c2nccc3ccccc23)c1)c1ccco1	-7%	12	-11%
CCCC(=O)Nc1ccccc1-c1nnn(CC(=O)Nc2ccc(OC)cc2)n1	-5%	-81*	15%
COCCn1c(C)cc(C(=O)CSc2nc3ccccc3c(=O)[nH]2)c1C	16µM*	?	7%
Fc1cccc(Cl)c1/C=N/Nc1ccccn1	·	·	0%
N#CCCN(C(=O)COC(=O)c1ccc2c(c1)NC(=O)CS2)c1ccc2c(c1)OCCO2	-1%	-29	14%
Cc1ccc(-c2ccc(NC(=O)C3C4C=CC(C4)C3C(=O)O)cc2)o1 (stereo unspecified)	20µM*	10	?
SMILES	HPGD inh	PNC inhibitor	ALDH1A1 block
CCN1CCN(c2nc3c(C)cccn3c(=O)c2/C=C(\C#N)S(=O)(=O)c2ccc(C)cc2)CC1	?	?	-9%
CC(C)CC(=O)NC(=S)N1CCN(c2ccc([N+](=O)[O-])cc2Cl)CC1	-9%	-29	?
CC1=C(C(=O)N(C)C)C(c2ccc(C)s2)NC(=S)N1 (stereo unspecified)	·	·	25µM*
COCC(=O)N1CCC[C@@]2(CCN(C(=O)Nc3ccccc3)C2)C1	-10%	·	5%
CCOC(CNC(=O)c1ccc(N2CCc3ccccc32)c([N+](=O)[O-])c1)OCC	-19%	?	10µM*
Cc1cc(C)c2c(=O)n(-c3ccccc3)[nH]c2n1	-12%	2	?
O=C(Cc1ccccc1)Nc1nc(-c2cccc([N+](=O)[O-])c2)cs1	-12%	-103*	4%
Cc1ccc(CN2CCc3c(OCC(=O)Nc4cc(C)ccc4C)cccc3C2=O)cc1	-14%	111	?
O=C(c1cc(-c2ccccn2)nc2c(Cl)cccc12)N1CCN(C(=O)C2CCCO2)CC1 (stereo unspecified)	-16%	-18	-6%
COC(=O)n1ccc(C(=O)Nc2ccccc2F)n1	-6%	26	-2%
O=C(C1=C(O)C(=O)N(CCOCCO)C1c1cccs1)c1cccs1 (stereo unspecified)	-10%	-3	2.2µM*
Cc1cc(NS(=O)(=O)c2ccc(NC(=O)c3cc(-c4ccccc4Cl)nc4ccccc34)cc2)no1	-24%	-17	11%
Cc1ccc(-c2n[nH]c(=S)n2/N=C/c2c(C)[nH]n(-c3ccccc3)c2=O)cc1	·	·	-10%
